Assay outcomes (PubChem)
TTR transcr act – increases transthyretin transcription | AID 1117267 | hit rate 1.3% among 92,000 | activation, % at 16.7 µM | SH-SY5Y TTR promoter Gaussia luciferase, luminescence; 100% = recombinant luciferase protein wells;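 active = activation above the mean of all tested compounds plus 3 SD, cut at about 9.5% in these data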;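 note: cells exposed to compounds for one day before reading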
HuH7 TTR inh – decreases TTR transcription in HuH7 cells in activator counter-screen; shares compounds with TTR transcr act; HuH7 TTR promoter-Gaussia luciferase reporter, luminescence; inhibition, % at 16.7 µM; hit rate 4% among 1,100; AID 1117279;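 active = average inhibition above the solvent-only control wells' mean plus 3 SD, cut at about 15% in these data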;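 note: inhibitors lower well luminescence so higher value means more inhibition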
TTR up confirm – human TTR transcription activation, confirmation; shares compounds with TTR transcr act; SHSY5Y TTR promoter Gaussia luciferase, luminescence; 100% = purified Lucia enzyme wells, no cells; activation, % at 16.7 µM; 1,100 tested, under 10 active; AID 1117280;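 active = mean activation above a set limit taken from the earlier primary screen, cut at about 11% in these data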
A number is an active result; - = inactive. The entries come from a sample that favours hits as a whole.

SMILES | TTR transcr act | others
COc1ccc(-c2csc3nc(-c4cccnc4)nc(N4CCC(C(N)=O)CC4)c23)cc1OC | -
C#CCNC(=O)CSCc1nc(-c2ccc(OCC)cc2)oc1C | -
COc1ccc(C2CC(c3cccs3)=NN2C(=S)Nc2ccccc2)cc1OC (configuration not stated) | -
CC#CC(=O)N[C@H]1CC[C@@]23CCCN2C(=O)CCC[C@H]3[C@H]1C | -
Cc1ccc(S(=O)(=O)NCC2Cc3ccccc3N2S(=O)(=O)c2ccc(C)cc2)cc1 (configuration not stated) | -
C[C@@H]1CN([C@@H](C)CO)C(=O)CCCn2cc(nn2)CO[C@H]1CN(C)S(=O)(=O)c1cccc(C#N)c1 | -
CC(C)(C)c1ccc(C(=O)Nc2cc(Cl)c(F)cc2C(=O)O)cc1 | -
COc1ccc(C(=O)Nc2cc(Cl)c(Br)cc2C(=O)O)cc1 | -
Cc1ccc(S(=O)(=O)Nc2ccc3c(c2)OCCO3)cc1C | -
CN(C)[C@H]1CCN(c2ccc3c(c2)OCCCN(C2CC2)S3(=O)=O)C1 | -
CCCCc1ccc(-c2noc(CCC(=O)NCC)n2)cc1 | -
O=C(NNC(=O)C1CCCCC1)c1cnccn1 | 12 | HuH7 TTR inh=-;TTR up confirm=-
Cc1ccccc1N1C(=O)C2CCCN2C1=S (configuration not stated) | -
O=C(CCCCC(=O)OCC1COCO1)OCC1COCO1 (configuration not stated) | 10 | HuH7 TTR inh=-;TTR up confirm=-
NC(=O)C1(C(N)=O)OC1c1ccc(Cl)c(Cl)c1 (configuration not stated) | -
CCCNC(=O)c1cc(C2CCCN(C(=O)C3CCCCC3)C2)on1 (configuration not stated) | -
O=S(=O)(N/N=C/c1ccc(OC2CSC2)cc1)c1ccccc1 | 12 | HuH7 TTR inh=-;TTR up confirm=-
N#Cc1ccc(C(=O)OCC(=O)Nc2cccnc2Cl)cc1 | 16 | HuH7 TTR inh=-;TTR up confirm=-
COC(=O)[C@]12C[C@H](CC(=O)NCc3cccc4ccccc34)C(=O)N(CCC3=CCCCC3)C1=C[C@H](C1CCCC1)O[C@@H]2C | -
C=CCn1c(SCC(=O)N(C)C2CCS(=O)(=O)C2)nnc1-c1ccccc1 (configuration not stated) | -
COc1ccc(Cc2c(-c3ccc(Cl)cc3)nc3c(C)cc(Br)cn23)c(C)c1 | -
CC[C@]12c3[nH]c4cc(-c5ccco5)ccc4c3CCN1C(=O)[C@@H](CC(=O)NCCC1=CCCCC1)C[C@@H]2C(=O)N1CCN(C(=O)C2CC2)CC1 | -
CCC(=O)Nc1cc(C)c(NC(=O)C23CC4CC(CC(C4)C2)C3)cn1 | 9.9 | HuH7 TTR inh=-;TTR up confirm=-
CCCCNS(=O)(=O)/C=C/c1cc2c(cc1CNC(=O)OC(C)(C)C)OCO2 | -
Cc1ccc(F)cc1C(=O)N1CCCC(c2cc(C(=O)Nc3ccccc3)no2)C1 (configuration not stated) | -
SMILES | TTR transcr act | others
COC(=O)c1sccc1NC(=O)c1cccc(OC)c1 | -
Cc1ccc2cc(CN(CC(C)C)S(=O)(=O)c3cccc4nonc34)c(=O)[nH]c2c1 | -
Cc1cccc(NCCC(=O)c2ccc([N+](=O)[O-])cc2)c1C | -
CCOc1cc2[nH]c(=S)n(CCCCC(=O)NCc3ccco3)c(=O)c2cc1OCC | -
Cc1ccc2nc(SCC(=O)Nc3nonc3C)[nH]c2c1 | 10 | HuH7 TTR inh=-;TTR up confirm=-
C[C@H]1CN=C(N(C)C)N1CCc1ccccc1 | 10 | HuH7 TTR inh=-;TTR up confirm=-
CCCCn1nc2cc(C(=O)N(CC)c3ccc(OC)cc3)ccc2c1OCC | 13.2 | HuH7 TTR inh=-;TTR up confirm=-
Cc1ccc(NC(=O)OC2CC3CC2[C@H]2CCCCN2[C@H]3C)cc1 (some centres not stated) | -
CCOC(=O)c1csc(COc2ccc(OC)cc2)n1 | -
CCOC(=O)Cn1nc2sc3ccccc3n2c(=O)c1=O | -
CCCCCCCCN1C(=O)[C@H](CC(=O)NCCCC)C[C@@]2(C(=O)OC)CC(C)(C)CC=C12 | -
Cc1ccc(S(=O)ONc2cccc(NOS(=O)c3ccc(C)cc3)c2)cc1 (configuration not stated) | -
Cc1ccccc1OCCn1c(S(=O)(=O)O)nc2c(N)ncnc21 | 9.9 | HuH7 TTR inh=-;TTR up confirm=-
COc1ccc(COC[C@H](C)N2C[C@@H](C)[C@H](CN(C)S(=O)(=O)c3ccc(F)cc3)OCCCC[C@H](C)Oc3ccc(NC(=O)Nc4ccccc4)cc3C2=O)cc1 | -
O=C(Cc1ccc([N+](=O)[O-])cc1)N/N=C/c1cccs1 | -
C=CCn1c(=O)c2c(nc3n2CC(C)CN3Cc2ccccc2)n(C)c1=O (configuration not stated) | 11.0 | HuH7 TTR inh=15.5;TTR up confirm=-
Cc1ccc(C)c(S(=O)(=O)N2CCC3(CC2)OCCO3)c1 | -
COc1cccc(CN2CCN(S(=O)(=O)c3ccccc3)CC2)c1OC | -
O=S(=O)(N/N=C/c1cccc(OC2CSC2)c1)c1ccccc1 | -
CN(Cc1ccccc1)C(=O)OCc1cn(Cc2ccccc2C(F)(F)F)nn1 | -
O=C(Nc1ccccc1)Nc1nc2ncccn2c1-c1ccc(C(F)(F)F)cc1 | -
C=CCN1C(=O)[C@H](CC(=O)NCc2ccc(OC)c(OC)c2)[C@@]2(C(=O)OCC)CCCC=C12 | -
CN(C)C(=S)NC(=O)C12CC3CC(C)(CC(C)(C3)C1)C2 | -
CCC1NC(=O)c2cc3ccccc3cc2-n2c1nc1ccc(OC)cc1c2=O (configuration not stated) | -
Cc1ccc(C(=O)OCC(=O)NCc2ccc(F)cc2)o1 | -
SMILES | TTR transcr act | others
Oc1ccc(C(=S)N2CCCCC2)cc1 | 10.4 | HuH7 TTR inh=-;TTR up confirm=-
O=C(CN1C(=O)CSc2ccc(S(=O)(=O)N3CCOCC3)cc21)NCc1c(F)cccc1Cl | -
Cc1ccc(NC(=O)[C@@H]2CCCN2S(=O)(=O)c2cccc3cccnc23)c(C)c1 | -
CCOC(=O)CC[C@H](NC(=O)[C@@H]1CC=C[C@@H]2CCN(Cc3ccc(Cl)cc3)C(=O)[C@@H]21)C(=O)OCC | -
OC(COC(c1ccc(Cl)cc1)c1ccc(Cl)cc1)CN1CCN(c2ccccn2)CC1 (configuration not stated) | -
CC(=O)C1=C(O)C(=O)N(C)C1c1ccccc1[N+](=O)[O-] (configuration not stated) | -
Cc1ccccc1OCCCSc1nc2ccccc2[nH]1 | 31 | HuH7 TTR inh=-;TTR up confirm=-
COc1ccc(F)cc1-c1cc(C(C)=O)c2n(c1=O)CCC2 | -
O=C(N/C(=C\c1cccs1)C(=O)N1CCOCC1)c1ccco1 | -
C#CCNC(=O)C[C@H]1C[C@@]2(C(=O)OC)C(=C[C@H](COCc3ccccc3)O[C@@H]2C)N(Cc2ccccc2)C1=O | -
Nc1c(C(=O)NCC2CCCO2)c2nc3ccccc3nc2n1-c1ccccc1 (configuration not stated) | 11 | HuH7 TTR inh=-;TTR up confirm=-
Cc1noc(C)c1NC(=O)Nc1ccc2c(c1)C(=O)N([C@@H](C)CO)C[C@@H](C)[C@H](CN(C)S(=O)(=O)c1ccc(F)cc1)OCCCC[C@H](C)O2 | -
CCCCOc1ccc(C2CCC(C(C)=O)C(C)C2)cc1 (configuration not stated) | -
CCOC(=O)C1=C(C)NC(C)=C(C(=O)OC)C1c1ccco1 (configuration not stated) | 12 | HuH7 TTR inh=-;TTR up confirm=-
C[C@H](CO)N1C[C@H](C)[C@@H](CN(C)S(=O)(=O)c2ccc3ccccc3c2)OCc2cn(nn2)CCCC1=O | -
CCCC[C@H]1C2CC(OC(=O)Nc3ccc(F)cc3)C(C2)[C@H]2CCCCN21 (some centres not stated) | -
